# Most compounds without a hit are left out; they make up all but 8.3% or so of the library.
# HCMV antiviral – human cytomegalovirus inhibition; 410,000 compounds, 4.5% hits; HFF cells, HCMV-luciferase reporter, 72 h; active compounds read low; activity change, negative = inhibition, % at 57.5 µM; in the data active = activity change below about -60%; inconclusive = no clear call, values can overlap the other calls; inactive = above about -39%
#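 Cell-based, HFFs, 1000 cells/well, 16 h 37C; cpds in DMSO + HCMV-luc, MOI 1 PFU/cell; 72 h 37C; OneGlo luminescence after 5 min RT; norm. to buffer vs Salinomycin 10uM.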
# FMDV antiviral – antivirals against foot and mouth disease virus | FMDV antiviral cell-based qHTS | Potency, µM (top dose mostly 57.9 µM), for inactives: at the top dose activity change, negative = inhibition, usual class: inhibitors | 410,000 compounds, 1.2% hits; calls by dose curve; tested in HEK293T cells; note: read-out not given here; potency is the fitted concentration of half-maximal effect; nearly all actives have a fitted effect of over 45% in size
# Giardia FBPA inh – blocks Giardia fructose-bisphosphate aldolase activity; A8B2U2; purified Giardia FBPA; Potency, µM (highest dose often 59.6 µM), without a hit: at the highest dose activity, negative = inhibition, usual class: inhibitors; 290,000 compounds, 0.71% hits; AID 2451; note: potency is the fitted concentration of half-maximal effect; nearly all actives have a fitted effect of over 55% in size
# Target sequence (A8B2U2 whole entry, looked up): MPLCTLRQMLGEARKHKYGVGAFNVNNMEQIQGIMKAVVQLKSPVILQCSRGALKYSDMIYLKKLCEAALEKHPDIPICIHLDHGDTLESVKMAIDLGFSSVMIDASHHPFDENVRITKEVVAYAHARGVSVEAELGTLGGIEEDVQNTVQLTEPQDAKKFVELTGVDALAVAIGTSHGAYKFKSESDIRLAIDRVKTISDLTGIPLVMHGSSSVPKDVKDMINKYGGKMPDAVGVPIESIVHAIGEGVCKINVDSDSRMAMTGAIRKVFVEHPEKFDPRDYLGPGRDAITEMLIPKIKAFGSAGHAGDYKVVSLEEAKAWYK
#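 40 nM FBPA preincubated 10 min at RT with compound (up to 57.5 uM final), then substrate plus GAPDH/TPI/NAD/arsenate coupling and diaphorase/resazurin added. Fluorescence read after 20 min at RT, 525/598 nm.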
# Marburg entry inh – inhibitors of Marburg virus binding or cell entry; Marburg virus pseudotyped entry inhibition, cell reporter; Potency, µM (top dose mostly 37.8 µM), for inactives: top-dose activity change, negative = inhibition, hits mostly inhibitors; 300,000 compounds, 1.8% hits; AID 540276; calls by dose curve; tested in HEK293 cells; note: potency is the fitted concentration of half-maximal effect
# LASV entry inh – Lassa virus entry inhibition; Lassa virus pseudotype entry inhibition, cell reporter; Potency, µM (titrated, usually from 37.9 µM), for the others: top-dose activity change, negative = inhibition, hits mostly inhibitors; 300,000 compounds, 1.2% hits; AID 540256; calls by dose curve; tested in HEK293 cells; note: potency is the fitted concentration of half-maximal effect; nearly all actives have a fitted effect of over 50% in size
# HCV inhibitor – blocks hepatitis C virus | Potency, µM (series often up to 41.8 µM), without a hit: top-dose activity change, negative = inhibition, most hits filed as inhibitors | 340,000 compounds, 3.4% hits | AID 651820 | Huh7.5.1 HCVcc-Cre infection, luciferase reporter, 44 h; note: potency is the fitted concentration of half-maximal effect
#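 Whole-lifecycle infectious HCVcc-Cre system; cells 1,000/well, compound then virus (~0.5 moi) added 4 h after plating, 44 h culture. Luciferase read 15 sec following 15 min substrate incubation, room temp.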
# Numbers without * were called inactive; ? = inconclusive; . = not tested or not shown; ! = not confirmed by another sample; [ ] = remark or other dose. Unless noted, calls come from the whole dose curve; as a rule, active = well fitted curve in the direction sought with a large enough effect; inconclusive = small, poorly fitted or top-dose-only effect, or another doubt; inactive = no such curve, though single readings can be large; an effect the other way counts as inactive or inconclusive. % is set by controls: 0 for no effect and ±100 for the full control effect.
SMILES,HCMV antiviral,FMDV antiviral,Giardia FBPA inh,Marburg entry inh,LASV entry inh,HCV inhibitor
O=C1COc2ccc(C(=O)/C=C/c3ccccc3)cc2N1,-84*,-1%,5%,6%,?,0%
COc1ccc(CN2CCCC(C(=O)N3CCCCC3)C2)c(OC)c1 (centres undefined),.,-8%,?,-27%,-9%,-14%
O=C1ON=C(c2cccc([N+](=O)[O-])c2)/C1=C/c1ccc(O)cc1,48,?,?,?,6%,11%
CCOC(=O)C1CCN(C(=O)c2ccc3c(c2)NC(=O)/C(=C\c2ccc(C)cc2)S3)CC1,0,-15%,-2%,.,.,?
CCC(=NCCc1ccccc1)c1c(O)n(C)c(=O)n(C)c1=O,?,?,4%,.,.,8.9µM*
COc1ccc(CNC(=O)C(C)N(Cc2ccccc2OC)C(=O)c2snc(C(N)=O)c2N)cc1 (centres undefined),-7,-12%,.,-15%[46.1 µM],.,10µM*
C=C1CCC[C@]2(C)C[C@H]3OC(=O)C(CNC(CC)CO)[C@H]3CC12 (some centres undefined),-22,-22%,-2%,-7%,-11%,-6%
COc1ccc(NC(=O)C2CCN(S(=O)(=O)c3c(C)noc3/C=C/c3cccs3)CC2)cc1Cl,6,-11%,.,2%[46.1 µM],-1%[46.1 µM],.
CCC1CN(CC(=O)NC(C)CO)Cc2cc(OC)ccc2O1 (centres undefined),.,4%,.,.,.,.
O=C(O)CCn1cc(/C=C/C(=O)c2ccc(Cl)cc2)c(-c2ccc(Br)cc2)n1,-25,16µM*,0%,-25%,-26%,22%
COCC(=O)N1CCCCN2[C@H](C1)[C@H](c1ccc(C#Cc3ccccc3)cc1)[C@@H]2CO,20,.,.,.,.,.
CNc1ncnc(Sc2nc(N)nc3nc[nH]c23)c1[N+](=O)[O-],-77*,?,.,?,2.5µM*,?
COc1ccc(-c2sc3cc(OC)c(OC)cc3c2C#CC(C)(C)O)cc1,-32,0%,.,.,.,1.4µM*
C[C@H]1COc2cc(NCCO)ccc2S(=O)(=O)N1,2,.,.,.,.,.
COc1cc(NC(=O)c2c3c(nc4ccccc24)CCC3)cc(OC)c1,-102*,-19%,6%,?,-4%,-7%
NNC(=O)CN1C(c2ccccc2)=Nc2ccc(Br)cc2C1c1ccccc1 (centres undefined),-9,-7%,-16%,-30%[46.1 µM],?,-18%
Cc1ccc(-c2nnn(CC(=O)N(CC(=O)NC3CCCC3)c3ccc(F)c(Cl)c3)n2)o1,-16,-9%,1%,?,-14%,?
CC1=CN2C(=N)/C(=C/c3ccco3)C(=O)N=C2S1,67,-71%,8%,?,?,31%
COc1ccccc1CN1CCC(CNC(=O)c2cnn(-c3ccc(Cl)cc3)c2C2CCN(C(=O)OC(C)(C)C)CC2)CC1,-108*,0%,.,.,?,.
Cc1ccc(C(=O)NN2C(=O)/C(=C/c3cn(C)c4ccccc34)SC2=S)cc1,-69*,6%,-10%,3%,?,4%
CCOC(=O)c1c(-c2ccc(OC)cc2)oc2ccc(OCc3ccc(Br)cc3)cc12,24,-11%,.,12%[46.1 µM],17%[46.1 µM],.
CCN(CC)c1ccc(NC(=O)c2ccc3c(c2)OCO3)c(C)c1,-19,14%,2%,-23%[46.1 µM],-22%[46.1 µM],11µM*
CCOC(=O)Cc1ccc(NC(=O)c2cccc([N+](=O)[O-])c2)cc1,-60*,29%,-9%,.,.,-8%
Cc1ccc(C(C)C)c(OCC(=O)NC(=S)Nc2ccccc2N2CCOCC2)c1,126,-19%,24%,-14%,-26%,.
COC(=O)N1C[C@H](OCc2cn(-c3cc(Cl)cc(Cl)c3)nn2)[C@H](OCc2cn(-c3cc(Cl)cc(Cl)c3)nn2)C[C@@H]1c1ccccc1Br,-32,.,.,.,.,.
SMILES,HCMV antiviral,FMDV antiviral,Giardia FBPA inh,Marburg entry inh,LASV entry inh,HCV inhibitor
Cc1ccc(-c2nc(CSCC(=O)N3CCCC3)c(C)o2)cc1,?,-24%,-5%,-2%,1%,?
COc1cc(CN2CCc3nc(N4CCN(c5ccccc5F)CC4)ncc3C2)ccc1OC(C)C,-20,?,.,.,-5%[46.1 µM],.
COc1cccc(N2C(=O)NC(=O)/C(=C/c3ccc4c5c(cccc35)CC4)C2=O)c1,-101*,.,-28%,.,.,8%
COc1ccc(CC(=O)NNc2ncnc3c2cnn3-c2ccc(C)cc2)cc1,14,-1%,7%,5%,-20%,5%
Cc1ccc(N(C(=O)c2nsc(Cl)c2Cl)C(C(=O)NC2CCCC2)c2ccc(O)cc2)cc1C (centres undefined),?,-15%,0%,?,1.6µM*,?
COc1ccc(C(=O)N/N=C/c2ccc(OC)c(COc3ccc(F)cc3F)c2)cc1,33,?,-22%,?,2.2µM*,?
Cc1oc2cc3oc(=O)c(CCC(=O)NCCCN4CCOCC4)c(C)c3cc2c1C,1,18%,-9%,.,.,1.6µM*
CCN(CC)c1ccc(NC(=O)c2c(C)nn(-c3ccc(F)cc3)c2-n2cccc2)c(C)c1,-36,?,.,.,-10%[46.1 µM],.
CC(=O)Cc1nsc(NC(=O)c2ccc(F)cc2)n1,-30,1%,-12%,5%[46.1 µM],?,8%
O=C(NCCc1ccccc1)c1ccc(Cl)c(S(=O)(=O)N2CCCC2)c1,.,-7%,.,.,.,10µM*
COc1ccc(NS(=O)(=O)c2cnc(N)nc2)cc1Cl,19,16%,.,.,?,.
COC(=O)c1oc2ccc(Br)cc2c1NC(=O)CCN1CCOCC1,-14,0%,5%,?,3%,2%
Cc1ccc(S(=O)(=O)N/N=C/c2cccn2-c2ccc(Cl)cc2)cc1,-22,65%,7%,3%,?,1%
c1ccc(-c2ccc(CNC3CC3)cc2)cc1,-80*,1%,-22%,13%[46.1 µM],?,2%
CC(C)NC(=O)N1CCCC2(CCN(C(=O)c3cc(C(F)(F)F)cc(C(F)(F)F)c3)CC2)C1,.,-8%,-5%,.,.,.
N#C/C(=C(/O)c1ccc([N+](=O)[O-])o1)c1nc2ccccc2[nH]1,-74*,-18%,-9%,.,.,2%
O=C(c1sc2ccccc2c1Cl)N1CCN(c2ncccn2)CC1,-63*,?,2%,4%,8%,-3%
COc1ccccc1CCNCc1ccc(OC)c(OCc2ccccc2)c1,?,?,?,?,?,10µM*
Cc1cc(C)cc(NC(=O)c2ccc(CN3CCc4ccccc4C3)cc2)c1,?,?,-21%,?,-7%,?
CN(C)C(=O)c1ccc(-n2nc(C(F)(F)F)c3c2CCCC3)cc1,-1,-23%,10%,?,-8%,10µM*
CC(C)(C)c1cc(C(=O)NNc2ccc(OC(F)(F)F)cc2)n(Cc2ccccc2)n1,12,?,-1%,?,?,?
Cc1cccc(NC(=O)CSc2nc3sc(C)cc3c(=O)n2C)c1,-35,-15%,.,?,-27%,-11%
c1ccc(Cn2nnc3ccccc32)cc1,-22,6%,13%,3%,2%,22%
